# In PubChem BioAssay AID463173 (ICCB-Longwood Screening Facility, Harvard Medical School, 2010):
# About 1,700 (3.3%) of roughly 52,000 compounds were called active. The entries come from a sample that favours actives as a whole. Unmarked numbers belong to inactive results. Cut-off read from the data, not from the text of the source: active = survival mostly below about 52% (no sharp cut-off); inactive = mostly above about 56%.
# System: Wild type
# Assay: S. aureus survival, RN4220 and DeltatarO strains – OD600, teichoic acid synthesis inhibitors, primary screen (AID 463173)
# Conditions: S. aureus RN4220 wild type/DeltatarO growth, OD600, 18 h, active compounds read low, screened at 18.75 µg/mL (by protocol)
row,Compound,survival
1,COc1ccc(NC(=O)C2=C(C)C(=O)OC23CCN(C(C)C)CC3)cc1Cl,77%
2,CCOc1ccc(-c2cc(NC(=O)Nc3cccc(C(C)=O)c3)c(C(=O)OC)s2)cc1,81%
3,Cc1cccc(C(=O)NCCc2nc3ccccc3n2CCC(C)C)c1,116%
4,CCN1c2ccccc2-c2nc(SCC(=O)NCc3ccccc3)ncc2S1(=O)=O,74%
5,COc1ccc(-c2noc(CCC(=O)N(C)c3ccccc3C)n2)cc1,71%
6,Cc1ccc(NC(=O)c2c(C)oc3ccc(O)c(CN4CCCCC4)c23)cc1,86%
7,COc1cccc(-c2cc(C(F)(F)F)nc(NCCc3ccccc3)n2)c1,-7% (active)
8,CC(C)OCCCn1c(=O)c2ccccc2n2c(-c3cc(Cl)ccc3O)nnc12,94%
9,Cc1ccc(Cn2ccnc2SCC(=O)Nc2nnc(C)s2)cc1,65%
10,CCc1ccc2nc(N(CCN(CC)CC)C(=O)c3ccco3)sc2c1,53%
11,CCC1CN(C(=O)C2CCN(S(=O)(=O)c3c(C)noc3/C=C/c3ccccc3F)CC2)c2cc(Cl)ccc2O1 (centres undefined),71%
12,COc1ccc(C(=O)NCC(c2ccco2)S(=O)(=O)c2ccc(F)cc2)cc1 (centres undefined),74%
13,Cc1ccc(-n2c(-c3ccc(Br)cc3)nc3c(cnn3-c3ccccc3)c2=O)cc1,66%
14,CCN(CC)C(=O)c1c(NC(=O)c2cccc(C)c2)sc2c1CCC(C)C2 (centres undefined),2% (active)
15,O=C(CN1CCCC1)Nc1nc(-c2ccc3c(c2)CCN3C(=O)C2CC2)cs1,116%
16,Cc1ccc(Cl)cc1N1CCN(C(=O)CCS(=O)(=O)c2cc(Br)cc3c2N(C(=O)C2CC2)CC3)CC1,80%
17,Cc1ccc(NC(=O)c2cc(S(=O)(=O)NC3CCCCCC3)ccc2F)cc1F,79%
18,CCOC(=O)c1c(S(=O)(=O)N2CCC(C(=O)Nc3ncccc3C)CC2)c(C)n(C)c1C,72%
19,CCCCc1nn2c(=O)cc(COC(=O)c3cccc(NC(=O)c4cccc(Cl)c4)c3)nc2s1,85%
20,COc1ccc(OCCn2c(C3CC(=O)N(c4ccc(F)cc4)C3)nc3ccccc32)cc1 (centres undefined),84%

row,Compound,survival
1,Cc1ccc2[nH]c3c(=O)n(CC(=O)N(CCN(C)C)Cc4ccccc4)ncc3c2c1,99%
2,Cc1ccc(N(C(=O)c2cccc(C)c2)S(=O)(=O)c2ccc(Cl)cc2)cc1,65%
3,CCOC(=O)C1CCN(C(=O)c2ccc3c(c2)N=C(CC)c2cc(C)ccc2S3)CC1,29%
4,CCCC(=O)N(c1ccc2oc3c(c2c1)CCCC3)S(=O)(=O)c1ccc(CC)cc1,67%
5,COc1ccc(C2C=C(c3ccc(Cl)cc3)Nc3nc(-c4ccc(Cl)cc4)nn32)cc1 (centres undefined),88%
6,CCc1ccc(NC(=O)C(CC)n2nnc(C(=O)OC)c2C(=O)OC)cc1 (centres undefined),-1% (active)
7,CCC(=O)N1CCN(c2ccc(NC(=O)c3ccccc3)cc2)CC1,99%
8,CCC(=O)C1=C(c2ccc(OC)c(OC)c2)N(C(=O)CC)n2c(CC)nnc2S1,55%
9,COc1ccc2c(c1)c1c(c(=O)n(Cc3ccccc3)c(=O)n1CC(=O)NCc1ccc(C)cc1)n2C,82%
10,C#CCn1c(/C=C/c2ccc(Cl)cc2)nc2ccccc21,23% (active)
11,CCOc1ccc(NC(=O)/C(C#N)=C\c2cc(C)n(C)c2C)cc1,103%
12,CCOC(=O)c1c(SCC(=O)Nc2nc3ccc(C)cc3s2)nc(=O)[nH]c1C,81%
13,CC(C)c1ccc(NS(=O)(=O)c2ccc3nc(-c4ccccc4)[nH]c3c2)cc1,63%
14,Cc1cc(C)cc(-n2cnc3cc(C(=O)NCCc4ccccc4)ccc32)c1,73%
15,CCOc1ccc(Cn2c(-c3ccc(OCC)c(OC)c3)nc3ccccc32)cc1OC,94%
16,Cc1ccc(NC(=O)N(Cc2c[nH]c3ccccc23)C2CCCCCC2)cc1C,54%
17,CCOc1ccc(C(=O)Nc2cccc(C(=O)OCc3cc(=O)n4nc(C5CC5)sc4n3)c2)cc1,51%
18,CC(=O)c1ccc(NC(=O)CC2Nc3cc(C)c(C)cc3NC2=O)cc1 (centres undefined),78%
19,CCCCCn1c(=O)[nH]c2cc(C(=O)NCc3ccccc3)ccc2c1=O,83%
20,Cc1cccc(NC(=O)C2CCN(c3nnc(-n4c(C)ccc4C)s3)CC2)c1C,132%

row,Compound,survival
1,O=C(Nc1nc2ccc(S(=O)(=O)N3CCCC3)cc2s1)c1cccc(F)c1,63%
2,CC(C)NC(=O)/C=C/c1ccc2c(c1)OCO2,110%
3,O=C(Cn1nc(-c2ccccc2)c2c(c1=O)CCCC2)Nc1ccc(F)c(Cl)c1,44%
4,CCc1cccc(NC(=O)CSc2ncc3c(n2)-c2cc(Cl)ccc2N(C)S3(=O)=O)c1,65%
5,COc1ccccc1Cc1nc2ccccc2nc1SCC(=O)Nc1ccc2c(c1)OCO2,45%
6,CCn1c(COc2ccc(Cl)cc2Cl)nc2ccccc21,78%
7,Cc1cc(=O)n(Cc2ccccc2)c2c1c(C)nn2-c1ccccc1,72%
8,Cc1cc2ccccc2n1-c1ccc(C(=O)N2CCC(C(=O)NCc3ccc(F)cc3)CC2)s1,1% (active)
9,O=C(NCCCN1CCN(c2ccccc2)CC1)c1cc2c(s1)-c1ccccc1OC2,69%
10,O=C(NCc1ccc(F)cc1)C1CCCCN1S(=O)(=O)c1ccc(F)cc1 (centres undefined),0% (active)
11,CC1=C(c2ccc(C)c(C)c2)S(=O)(=O)N=C1N1CCC(C(=O)N2CCC(C)CC2)CC1,81%
12,COc1ccc(OCC(=O)N2CCN(C(=O)c3ccc(OC)c(OC)c3)CC2)cc1,134%
13,CCCc1cc(=O)oc2cc(C)c3c(-c4ccccc4)c(C)oc3c12,0% (active)
14,CCCCN1C(=O)c2[nH]nc(-c3ccccc3O)c2C1c1ccc(OCc2ccccc2)c(OC)c1 (centres undefined),64%
15,COc1ccc(N2C(=O)CSC23C(=O)N(Cc2ccccc2F)c2ccccc23)cc1Cl (centres undefined),68%
16,Cn1c(SCCN2CCCC2)nnc1-c1ccncc1,112%
17,CCc1ccccc1NC(=O)C(CC)Oc1ccccc1-c1nnc(-c2ccccc2)o1 (centres undefined),0% (active)
18,COc1cc(CNCCSc2nnnn2C)cc(Cl)c1OCc1ccccc1,59%
19,O=C(CN1C(=O)CCn2nc(-c3ccccc3)cc21)NCc1ccccc1,124%
